# Assay results published in PubChem BioAssay AID504401 (The Scripps Research Institute Molecular Screening Center, 2011).
# A number with no mark means an inactive call. How the calls were made is not given here.
# Test system: Rolipram
# Experiment: CYP450 and receptor off-target profile – biochemical, Ricerca HitProfilingScreen, selectivity assay for GPR7 antagonist project, late-stage follow-up (AID 504401)
# Details: Ricerca radioligand binding and CYP450 panel, at 10 µM, hits give high values
smiles,measurement,value
COc1ccc(Oc2c(Cl)cnn(-c3cc(C)cc(C)c3)c2=O)cc1,inhibition,22%
